Source: PubChem BioAssay (NCATS)
Active and inactive are the calls of the source. The call rests on the fitted dose curve; in most records, active means well fitted inhibition curve with a large enough effect; inconclusive means small, poorly fitted or top-dose-only effect; inactive means flat fitted curve, though single readings scatter.

target: Luciferin 4-monooxygenase (Photinus pyralis) (UniProt P08659); assay: Primary firefly luciferase (FLuc) qHTS assay for identification of artifact compounds. (AID 1845220); conditions: purified firefly luciferase, luminescence, 5 min; series mostly up to 54.1 µM; further: nearly all actives have a fitted effect of over 60% in size
Summary of the method: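 FLuc 10 nM; luciferin 10 uM; ATP 10 uM; Tris-acetate pH 7.6, Mg-acetate 10 mM; 15 min RT preincubation; 5 min reaction; luminescence.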

SMILES	outcome
C/C=C(/C)C1C=CC2CC(C)CC(C)C2C1/C(O)=C1\C(=O)NC(CC(C)(O)C(=O)O)C1=O (centres undefined)	inactive [at 25.7 µM]
CS[C@]1(CO)C(=O)N2[C@H]3C(=CC=C[C@@H]3O)C[C@@]2(SC)C(=O)N1C	inactive
COc1ccc2c3c4n(c2c1)[C@@H](C=C(C)C)OOC(C)(C)C[C@@H]4N1C(=O)[C@@H]2CCCN2C(=O)[C@]1(O)[C@H]3OCC=C(C)C	inactive
CC1=CC2/C=C(\C)CCCC(O)/C=C/C(=O)OC23C(=O)NC(CC(C)C)C3C1C (centres undefined)	inactive
C=CC(C)(C)c1[nH]c2c(CC=C(C)C)cc(CC=C(C)C)cc2c1C[C@@H]1NC(=O)[C@H](C)NC1=O	inactive
COc1cc(O)c2c(c1)/C=C/C[C@@H](O)[C@@H](O)C(=O)CCC[C@H](C)OC2=O	inactive
CC(=O)O[C@H]1CC[C@H]2[C@@H]3CC[C@H]4CC(=O)C=C(C)[C@]4(C)[C@H]3CC[C@]12C	inactive
COc1cc(N2CCN(C)CC2)ccc1N	inactive
COCC(C(=O)OC1CC2CCC(C1)N2C)c1ccccc1 (centres undefined)	inactive
N#CC(O[C@@H]1O[C@H](CO)[C@@H](O)[C@H](O)[C@H]1O)c1ccccc1 (some centres undefined)	inactive
CC[C@H]1C2CC3[C@@H]4N(C)c5ccccc5[C@]45C[C@@H]([C@H]2[C@H]5O)N3[C@H]1O	inactive
NC(=O)c1ncn2c1CN=C(c1ccccc1Br)c1cc(F)ccc1-2	inactive
Cc1c(N2C(=O)[C@@H]3[C@H](O)CCN3C2=O)ccc(C#N)c1Cl	inactive
CC(=O)O[C@@H]1[C@H]2CC[C@H]3[C@@](C)(O)[C@@H]4C[C@H](O)C(C)(C)[C@@]4(O)[C@H](O)C[C@@]13C[C@@]2(C)O	inactive
